In PubChem BioAssay (Tox21):
Records with an inconclusive call do not appear. Entries that show only a call come without a potency. Calls of active or inactive are those of the source. Unless noted, the call rests on the fitted dose curve; in most records, active means well fitted curve in the direction sought with a large enough effect in the repeat runs; inconclusive means weak or mixed curves; inactive means no such curve, though single readings can be large; an effect the other way counts as inactive or inconclusive.

Key:
[1] = qHTS assay to identify small molecule agonists of the RXR signaling pathway - cell viability counter screen (AID 1159529); further: nearly all actives have a fitted effect of over 50% in size; further: potency means the concentration at half of the fitted maximal effect
Outline: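 Luminescence from CellTiter-Glo (30 min, RT) measured viability in the same wells as the beta-lactamase reporter readout. Cells: GeneBLAzer RXR-alpha HEK 293T, 2% charcoal-stripped FBS. Compound exposure 16 hr, 37 C.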

[2] = qHTS assay to identify small molecule antagonists of the retinoid acid receptor (RAR) signaling pathway - cell viability counter screen (AID 1159551); further: nearly all actives have a fitted effect of over 35% in size; further: potency means the concentration at half of the fitted maximal effect
Outline: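 C3RL4 RARE-luciferase cells, 1,000/well, incubated overnight, then dosed with compound plus 1 uM retinol (final). After 6 hr at 37 C, viability read by CellTiter-Glo ATP luminescence following 30 min at room temperature.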

[3] = qHTS assay to identify small molecule antagonists of the retinoic acid receptor (RAR) signaling pathway (AID 1159552; further: nearly all actives have a fitted effect of over 50% in size; further: potency means the concentration at half of the fitted maximal effect)
Outline: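 Luminescence from a RARE luciferase reporter in C3RL4 cells served as read-out. Cells received compounds together with 1 uM final retinol and incubated 6 hr at 37 C before detection reagent was added for 30 min at room temperature.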

[4] = qHTS assay to identify small molecule antagonists of the estrogen related receptor (ERR) signaling pathway from Tox21 library - cell viability counter screen (AID 1224834); further: nearly all actives have a fitted effect of over 30% in size; further: potency means the concentration at half of the fitted maximal effect
Outline: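 ERR reporter cells, 2,000 per well, rested 6 h, then exposed to compound in DMSO for 17.5 hours at 37 C. Viability read as fluorescence after 30 min with CellTiter-Fluor.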

[5] = target: Luciferin 4-monooxygenase (Photinus pyralis) (UniProt P08659); assay: qHTS assay to identify small molecule inhibitors of firefly luciferase (AID 1224835); further: nearly all actives have a fitted effect of over 25% in size; further: potency means the concentration at half of the fitted maximal effect
Sequence of Luciferin 4-monooxygenase (Photinus pyralis) (P08659 whole entry, looked up): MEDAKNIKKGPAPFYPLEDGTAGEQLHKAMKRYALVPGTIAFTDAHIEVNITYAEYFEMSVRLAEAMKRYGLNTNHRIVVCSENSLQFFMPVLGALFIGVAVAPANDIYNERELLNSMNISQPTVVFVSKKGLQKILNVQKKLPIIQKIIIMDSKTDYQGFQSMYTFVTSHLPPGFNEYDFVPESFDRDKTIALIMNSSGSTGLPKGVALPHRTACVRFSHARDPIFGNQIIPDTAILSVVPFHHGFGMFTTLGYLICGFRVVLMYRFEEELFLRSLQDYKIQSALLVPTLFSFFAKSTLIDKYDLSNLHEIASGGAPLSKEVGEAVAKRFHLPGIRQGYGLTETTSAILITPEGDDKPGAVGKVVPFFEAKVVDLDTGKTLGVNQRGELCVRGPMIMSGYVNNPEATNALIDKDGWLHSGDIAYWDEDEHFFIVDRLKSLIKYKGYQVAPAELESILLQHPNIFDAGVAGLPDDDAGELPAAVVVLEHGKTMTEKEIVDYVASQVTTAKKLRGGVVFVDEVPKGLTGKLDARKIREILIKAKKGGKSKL
Outline: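 Inhibition of purified Photinus luciferase is measured by luminescence. Substrate levels (D-luciferin, ATP) sit at their KM values. Each compound is tested in a concentration series.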

[6] = qHTS assay to identify small molecule antagonists of the constitutive androstane receptor (CAR) signaling pathway - cell viability counter screen (AID 1224837); further: nearly all actives have a fitted effect of over 45% in size; further: potency means the concentration at half of the fitted maximal effect
Outline: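 HepG2 cells stably carrying hCAR and CYP2B6-2.2kb reporter, stimulated with 50 nM CITCO and compounds at 15 concentrations for 23 h at 37 C. Viability measured by CellTiter-Fluor fluorescence.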

[7] = target: Nuclear receptor subfamily 1 group I member 3 (Homo sapiens) (UniProt Q14994); assay: qHTS assay to identify small molecule antagonists of the constitutive androstane receptor (CAR) signaling pathway (AID 1224838); further: nearly all actives have a fitted effect of over 40% in size; further: potency means the concentration at half of the fitted maximal effect
Sequence of Nuclear receptor subfamily 1 group I member 3 (Homo sapiens) (Q14994 whole entry, looked up): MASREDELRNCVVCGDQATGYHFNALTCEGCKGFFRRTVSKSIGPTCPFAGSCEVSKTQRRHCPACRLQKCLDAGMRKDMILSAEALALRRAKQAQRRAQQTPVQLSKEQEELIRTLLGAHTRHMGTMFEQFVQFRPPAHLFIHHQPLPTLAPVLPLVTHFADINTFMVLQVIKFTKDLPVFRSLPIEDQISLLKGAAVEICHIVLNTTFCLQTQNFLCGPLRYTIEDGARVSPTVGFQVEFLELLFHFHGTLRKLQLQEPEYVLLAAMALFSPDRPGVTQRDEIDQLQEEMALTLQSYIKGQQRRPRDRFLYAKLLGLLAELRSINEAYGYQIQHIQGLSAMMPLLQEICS
Outline: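 HepG2 cells stably carrying hCAR and a CYP2B6-2.2kb luciferase reporter, seeded 4 hrs before compound (15 concentrations). Stimulated with 50 nM CITCO for 24 hr at 37 C. ONE-Glo luminescence read after 30 min at room temperature.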

[8] = target: Nuclear receptor subfamily 1 group I member 3 (Homo sapiens) (UniProt Q14994); assay: qHTS assay to identify small molecule agonists of the constitutive androstane receptor (CAR) signaling pathway (AID 1224839); further: nearly all actives have a fitted effect of over 15% in size; further: potency means the concentration at half of the fitted maximal effect
Outline: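 Luminescence read-out (ONE-Glo, 30 min, room temperature) from double-stable HepG2-CYP2B6-hCAR cells exposed 24 h to 15-point compound series in presence of 0.75 uM PK11195 final.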

[9] = target: Thyrotropin receptor (Homo sapiens) (UniProt P16473); assay: qHTS assay to identify small molecule agonists of the thyroid stimulating hormone receptor (TSHR) signaling pathway (AID 1224843; calls by dose curve; further: nearly all actives have a fitted effect of over 45% in size)
Sequence of Thyrotropin receptor (Homo sapiens) (P16473 whole entry, looked up): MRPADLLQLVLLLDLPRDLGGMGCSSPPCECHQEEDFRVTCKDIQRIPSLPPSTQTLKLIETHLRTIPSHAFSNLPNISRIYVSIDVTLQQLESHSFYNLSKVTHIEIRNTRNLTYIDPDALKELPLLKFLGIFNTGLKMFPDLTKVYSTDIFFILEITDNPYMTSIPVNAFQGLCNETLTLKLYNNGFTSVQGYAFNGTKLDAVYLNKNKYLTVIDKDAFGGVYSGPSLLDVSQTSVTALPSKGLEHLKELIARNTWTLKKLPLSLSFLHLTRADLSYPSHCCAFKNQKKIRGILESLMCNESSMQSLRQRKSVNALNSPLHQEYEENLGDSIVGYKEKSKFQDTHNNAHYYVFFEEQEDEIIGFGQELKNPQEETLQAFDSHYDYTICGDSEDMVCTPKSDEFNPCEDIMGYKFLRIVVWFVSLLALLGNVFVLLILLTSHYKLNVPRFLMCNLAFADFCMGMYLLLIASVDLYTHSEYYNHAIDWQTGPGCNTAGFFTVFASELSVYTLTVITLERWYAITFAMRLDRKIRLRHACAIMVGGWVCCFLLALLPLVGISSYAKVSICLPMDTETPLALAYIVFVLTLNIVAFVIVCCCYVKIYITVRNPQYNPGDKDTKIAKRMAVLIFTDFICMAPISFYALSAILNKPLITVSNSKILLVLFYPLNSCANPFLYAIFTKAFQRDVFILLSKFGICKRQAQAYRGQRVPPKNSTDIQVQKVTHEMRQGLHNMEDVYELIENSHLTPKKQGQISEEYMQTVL
Outline: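 Screening of the Tox21 10K collection used HEK293 cells engineered with TSHR at 800 cells per well. After a 30-min room-temperature compound exposure, HTRF cAMP reagents were added and fluorescence recorded 1 h later.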

[10] = qHTS assay to identify small molecule agonists of the constitutive androstane receptor (CAR) signaling pathway - cell viability counter screen (AID 1224836); further: nearly all actives have a fitted effect of over 45% in size; further: potency means the concentration at half of the fitted maximal effect
Outline: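 Viability read-out: CellTiter-Fluor fluorescence after 23 h compound exposure at 37 C/5% CO2 in double-stable HepG2-CYP2B6-hCAR cells, with PK11195 present at 0.75 uM final; compounds tested in 15-point titration.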

[11] = qHTS assay to identify small molecule antagonists of the estrogen related receptor signaling pathway with the pleiotropic PPARgamma coactivator (PGC) from Tox21 10K library - cell viability counter screen (AID 1224840; active means well fitted cell-killing curve with a large enough effect in the repeat runs, not every such curve was filed as active; further: nearly all actives have a fitted effect of over 40% in size; further: potency means the concentration at half of the fitted maximal effect)
Outline: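 PGC/ERR cells (2,000/well) plated 6 h, then compound-treated for 17.5 h at 37 C. Viability measured by CellTiter-Fluor fluorescence after 30 min at 37 C, multiplexed with the pathway assay.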

[12] = qHTS assay to identify small molecule antagonists of the estrogen related receptor signaling pathway with the pleiotropic PPARgamma coactivator (PGC) from Tox21 10K library (AID 1224841; call rule not given here; further: actives are mostly falling curves and most rising ones were filed inactive; nearly all actives have a fitted effect of over 50% in size; further: potency means the concentration at half of the fitted maximal effect)
Outline: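 PGC/ERR cell line, 2,000 cells/well, pre-incubated 6 hours at 37 C, then exposed to compounds for 18 hours at 37 C; luciferase read with One-Glo luminescence after 30 min at room temperature.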

[13] = qHTS assay to identify small molecule agonists of the estrogen related receptor signaling pathway with the pleiotropic PPARgamma coactivator (PGC) from Tox21 10K library (AID 1224842); further: nearly all actives have a fitted effect of over 15% in size
Outline: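 Luminescence from One-Glo (30 min, room temperature) measured after PGC/ERR cells had 18 h at 37 C with pinned compound (23 nL in DMSO). Cells had been seeded at 2,000 per well and pre-incubated 6 h.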

[14] = qHTS assay to identify small molecule agonists of the retinoic acid receptor (RAR) signaling pathway (AID 1159553)
Outline: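 C3RL4 RARE-luciferase cells were seeded at 1,000/well and grown overnight at 37 C, then exposed to compounds for 6 hr at 37 C, 5% CO2. Luciferase reagent was added and luminescence was read after 30 min at room temperature.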

[15] = qHTS assay to identify small molecule antagonists of the estrogen related receptor (ERR) signaling pathway - cell viability counter screen (AID 1224818); further: series mostly up to about 46 µM
Outline: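 ERR cells, 2,000 per well, compound added after 6 h and incubated 17.5 h at 37 C. Viability read by CellTiter-Fluor fluorescence after a further 30 min at 37 C.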

[16] = qHTS assay to identify small molecule antagonists of the estrogen related receptor (ERR) signaling pathway (AID 1224819;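 further: luminescence from an ERR-driven luciferase reporter measured with One-Glo reagent; series mostly up to about 46 µM; nearly all actives have a fitted effect of over 50% in size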)
Outline: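 ERR reporter cell line (NTP) plated at 2,000 cells/well, settled 6 h at 37C/5% CO2, then exposed to LOPAC compounds for 18 h at 37C. One-Glo luciferase luminescence read after 30 min at room temperature.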

[17] = qHTS assay to identify small molecule agonists of the estrogen related receptor (ERR) signaling pathway (AID 1224820)
Outline: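 ERR reporter cell line (from NTP), 2,000 cells/well, incubated 6 h before compound addition, then 18 h at 37 C. Luminescence measured 30 min after One-Glo reagent at room temperature.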

[18] = tested on: estrogen-related receptor alpha (ERRalpha) with PGC-1alpha coactivator, human; assay: qHTS assay to identify small molecule antagonists of the estrogen related receptor signaling pathway with the pleiotropic PPARgamma coactivator (PGC) (AID 1224821; calls by dose curve)
Outline: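 PGC/ERR reporter cell line, plated 6 h before compound addition, then exposed 18 h at 37 °C. Luciferase activity read by luminescence 30 min after One-Glo addition; decrease indicates antagonism.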

[19] = qHTS assay to identify small molecule antagonists of the estrogen related receptor signaling pathway with the pleiotropic PPARgamma coactivator (PGC) cell viability counter screen (AID 1224822; further: series mostly up to about 46 µM)
Outline: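 PGC/ERR cells rested 6 h, then compound-treated 17.5 h at 37 C. CellTiter-Fluor added for 30 min at 37 C, viability measured by fluorescence intensity.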

[20] = qHTS assay to identify small molecule agonists of the estrogen related receptor signaling pathway with the pleiotropic PPARgamma coactivator (PGC) (AID 1224823)
Outline: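 PGC/ERR reporter cells seeded 6 h, then exposed to compounds (23 nL in DMSO) for 18 h at 37 C. One-Glo luciferase luminescence read after 30 min at room temperature.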

SMILES | Potency [1] | Potency [2] | Potency [3] | Potency [4] | Potency [5] | Potency [6] | Potency [7] | Potency [8] | Potency [9] | Potency [10] | Potency [11] | Potency [12] | Potency [13] | Potency [14] | outcome [15] | Potency [16] | outcome [17] | Potency [18] | Potency [19] | outcome [20]
[Cl][Sb]([Cl])[Cl] | inactive | inactive | inactive | 21.7 µM (active) | inactive | inactive | inactive | inactive | inactive |  |  |  |  |  |  |  |  |  |  | 
CN(CCCC(O)c1cccnc1)N=O (stereo not drawn) | inactive | inactive | inactive | inactive | inactive | inactive |  |  | inactive | inactive | inactive |  |  |  |  |  |  |  |  | 
Oc1cccc(-c2ccccc2)c1 | inactive | inactive | inactive | inactive | 35.6 µM (active) | inactive | inactive | 54.5 µM (active) | inactive |  | inactive | inactive | inactive |  |  |  |  |  |  | 
O=C(Cl)c1ccc(Cl)cc1 | inactive | inactive | inactive | inactive | inactive | inactive |  |  | inactive | inactive | inactive |  |  |  |  |  |  |  |  | 
CCOC(=O)c1ccccc1S(=O)(=O)NC(=O)Nc1nc(Cl)cc(OC)n1 | inactive | inactive | inactive | inactive | inactive | inactive | inactive | inactive | inactive | inactive | inactive |  |  |  |  |  |  |  |  | 
O=[N+]([O-])c1cc(Cl)ccc1Cl | inactive | inactive | inactive | inactive | inactive | inactive | inactive | inactive | inactive | inactive | inactive |  |  |  |  |  |  |  |  | 
O=c1ssc(Cl)c1Cl | inactive | 68.6 µM (active) | 61.1 µM (active) |  | 17.8 µM (active) | 54.5 µM (active) | 54.5 µM (active) | inactive |  | 61.1 µM (active) |  |  | inactive |  |  |  |  |  |  | 
COS(=O)(=O)c1ccc(C)cc1 | inactive | inactive | inactive | inactive | inactive | inactive |  |  | inactive | inactive | inactive |  |  |  |  |  |  |  |  | 
Cc1ccc(C(=O)Cl)cc1 | inactive | inactive | inactive | inactive |  | inactive | inactive | inactive | inactive | inactive | inactive | inactive | inactive |  |  |  |  |  |  | 
O=C1C=CC(=O)c2ccccc21 | 9.77 µM (active) | 15.4 µM (active) | 27.3 µM (active) | 61.1 µM (active) | 20 µM (active) | 43.3 µM (active) |  | inactive |  | 54.5 µM (active) | 61.1 µM (active) | 34.4 µM (active) | inactive |  |  |  |  |  |  | 
Oc1ccccc1Br | inactive | inactive | inactive | inactive | inactive | inactive | inactive | inactive |  |  | inactive |  |  |  |  |  |  |  |  | 
CC(O)C#N (stereo not drawn) | inactive | inactive | inactive | inactive | inactive | inactive | 30.6 µM (active) | inactive | inactive | inactive | inactive |  |  |  |  |  |  |  |  | 
O=[N+]([O-])c1cc([N+](=O)[O-])c2ccccc2c1 | inactive | inactive |  | inactive | inactive | inactive |  | 24.3 µM (active) | inactive | inactive | inactive |  | inactive | inactive | inactive | inactive | inactive | inactive | inactive | inactive
Cc1cc(C)cc(OP(=O)(Oc2cc(C)cc(C)c2)Oc2cc(C)cc(C)c2)c1 | inactive | inactive |  | inactive | inactive | inactive |  |  | inactive | inactive | inactive | inactive | inactive | inactive |  |  |  |  |  | 
CN(C)S(=O)(=O)N(SC(F)(Cl)Cl)c1ccccc1 | 21.9 µM (active) | 48.6 µM (active) |  | 30.6 µM (active) | 35.6 µM (active) | 27.3 µM (active) | 21.7 µM (active) | inactive |  | 30.6 µM (active) | 24.3 µM (active) |  |  |  |  |  |  |  |  | 
C[C@@H]1CC[C@@]2(OC1)O[C@H]1[C@@H](O)[C@H]3[C@@H]4CC[C@H]5C[C@@H](O[C@@H]6O[C@H](CO)[C@H](O[C@@H]7O[C@H](CO)[C@@H](O)[C@H](O[C@@H]8OC[C@@H](O)[C@H](O)[C@H]8O)[C@H]7O[C@@H]7O[C@H](CO)[C@@H](O)[C@H](O[C@@H]8O[C@H](CO)[C@@H](O)[C@H](O)[C@H]8O)[C@H]7O)[C@H](O)[C@H]6O)[C@H](O)C[C@]5(C)[C@H]4CC[C@]3(C)[C@H]1[C@@H]2C | 4.13 µM (active) | 25.8 µM (active) |  | 20.5 µM (active) | inactive | 25.8 µM (active) | 29 µM (active) | inactive |  | 23 µM (active) | 20.5 µM (active) | 40.9 µM (active) | inactive |  |  |  |  |  |  | 
CC1(C)C(/C=C(\Cl)C(F)(F)F)C1C(=O)OC(C#N)c1cccc(Oc2ccccc2)c1 (stereo not drawn) | inactive | inactive |  | inactive | inactive | inactive |  | inactive | inactive | inactive | inactive |  |  |  |  |  |  |  |  | 
C=COCCCl | inactive | inactive |  | inactive | inactive | inactive | inactive | inactive | inactive | inactive | inactive | inactive | inactive |  |  |  |  |  |  | 
ClCc1ccc(Cl)cc1Cl | inactive | inactive |  | inactive | inactive | inactive | inactive | inactive | inactive | inactive | inactive |  |  |  |  |  |  |  |  | 
COCC(=O)N(c1c(C)cccc1C)[C@H](C)C(=O)OC | inactive | inactive |  | inactive | inactive | inactive | inactive | inactive | inactive | inactive | inactive | inactive | inactive |  |  |  |  |  |  | 
C[C@H]1CC[C@@H]2[C@@H](C)[C@H]3[C@H](C[C@H]4[C@@H]5CC=C6CC(O[C@@H]7O[C@H](CO)[C@H](O)[C@H](O[C@@H]8O[C@H](CO)[C@@H](O)[C@H](O)[C@H]8O)[C@H]7O[C@H]7O[C@@H](C)[C@H](O)[C@@H](O)[C@H]7O)CC[C@]6(C)[C@H]5CC[C@]34C)N2C1 (stereo partly drawn) | 14.3 µM (active) | 25.1 µM (active) |  | 22.4 µM (active) | inactive | 22.4 µM (active) | 22.4 µM (active) | inactive |  |  | 22.4 µM (active) | inactive |  | inactive |  |  |  |  |  | 
